These results are taken from paper PMC10668032, “Altered binding affinity of SIX1-Q177R correlates with enhanced WNT5A and WNT pathway effector expression in Wilms tumor”.

Over roughly 33,000 sequences, “e-score” has its median near -0.053; the highest 2% begin near 0.38. This is one part of a sample in which the highest values are shown more often than they occur.

The test deals with T1, SIX1 homeodomain (reference allele) (human, UniProt Q15475 108-198).
T1 sequence: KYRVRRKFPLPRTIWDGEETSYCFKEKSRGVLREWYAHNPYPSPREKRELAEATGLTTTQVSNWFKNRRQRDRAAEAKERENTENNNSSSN
The test can be described thus: universal protein binding microarray; Universal all-10-mer PBM (8x60K, AMADID 030236), 300 nM GST-tagged protein, Alexa Fluor 488 anti-GST; buffer, salt, pH and temperature not stated (as in Berger); high values mean tight binding. The settings on record: protein: ivt; tags: N-terminal GST; dsDNA, one strand shown. The essentials: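 Duplicate protein binding microarrays (universal 'all 10-mer', 8×60K format) were incubated with GST-tagged homeodomains at 300 nM final concentration. Binding was quantified as 8-mer E-scores with the Universal PBM Analysis Suite.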
With GATCTAGA, the binding signal is 0.252 ± 0.0586 E-score.
In the case of CCAGATGA it was 0.203 ± 0.0127 E-score; in that of GCTATACC, 0.284 ± 0.0448 E-score; in that of CGGAGATC, 0.322 ± 0.00475 E-score.
In the case of TCTCACCA it was 0.259 ± 0.00728 E-score; in that of ATATGAGG, 0.156 ± 0.0225 E-score; in that of ACATATCA, 0.446 ± 0.0429 E-score.
In the case of ATGAGACC it was 0.295 ± 0.00298 E-score; in that of ATCGTTGG, 0.205 ± 0.01 E-score; in that of AGGTGTCC, 0.274 ± 0.042 E-score.
Regarding GATGAGAC, the binding signal stood at 0.20672 ± 0.00017 E-score.
In the case of ATCCCCGA it was 0.368 ± 0.0273 E-score.
In the case of AGATCACT it was 0.385 ± 0.0244 E-score; in that of ATTGTATA, 0.308 ± 0.00631 E-score.
In the case of CTTAGATA it was 0.19 ± 0.0471 E-score; in that of CTAGTGTA, 0.189 ± 0.0116 E-score; in that of CAATATCA, 0.306 ± 0.111 E-score.
In the case of CGTATTAG, the binding signal was found to be 0.174 ± 0.0547 E-score.
Turning to ATCTCGGC, the binding signal came to 0.164 ± 0.0197 E-score.
In the case of CTACAGTA, the binding signal was found to be 0.152 ± 0.00721 E-score.
In the case of CACCGGTG it was 0.196 ± 0.0172 E-score; in that of GTATATGA, 0.225 ± 0.0139 E-score.
In the case of ATAGCGGC, the binding signal was found to be 0.194 ± 0.00861 E-score.
In the case of ATCGGTGA it was 0.232 ± 0.0224 E-score.
In the case of ATTGAGTA it was 0.192 ± 0.0104 E-score; in that of ATACAGGA, 0.228 ± 0.0565 E-score.
In the case of ACACCTTA it was 0.238 ± 0.0937 E-score; in that of ATACTTTG, 0.253 ± 0.096 E-score; in that of ATCAATGC, 0.163 ± 0.0171 E-score.
For the sequence GGATACAA, the binding signal came out at 0.354 ± 0.037 E-score.
With AGCTATCA, the binding signal was 0.313 ± 0.116 E-score.
Regarding CAGATTAA, the binding signal came out at 0.217 ± 0.0579 E-score.
In the case of ATGGTGTC it was 0.435 ± 0.0115 E-score.
In the case of AACGATAC it was 0.435 ± 0.0105 E-score; in that of CGGCTCAC, 0.174 ± 0.0262 E-score; in that of AATACGTA, 0.237 ± 0.0731 E-score.
For the sequence ATCTGCCC, the binding signal is 0.182 ± 0.0131 E-score.
In the case of CTACACCA it was 0.312 ± 0.0106 E-score.
In the case of GCGGATAC, the binding signal was determined as 0.43 ± 0.00572 E-score.
ATCCCGGG: the binding signal amounted to 0.345 ± 0.0141 E-score.
Turning to ATCATCAA, the binding signal stood at 0.199 ± 0.0117 E-score.
Turning to AGCGCGAT, the binding signal was 0.166 ± 0.026 E-score.
In the case of GCGTCTCA it was 0.209 ± 0.0176 E-score; in that of ATCACTTA, 0.273 ± 0.0813 E-score; in that of GATCGCAC, 0.253 ± 0.0507 E-score.
ATCAAGTA: the binding signal amounted to 0.234 ± 0.0311 E-score.
In the case of AGGTGAGA it was 0.159 ± 0.0138 E-score.
In the case of GGCGGATA it was 0.403 ± 0.0134 E-score; in that of GATACATA, 0.398 ± 0.0255 E-score; in that of CGACACCC, 0.439 ± 0.0379 E-score.
Regarding GTGATCAA, the binding signal came out at 0.236 ± 0.0408 E-score.
In the case of CGGTATAA it was 0.294 ± 0.0192 E-score; in that of CCTCTAGA, 0.158 ± 0.0403 E-score; in that of ATATCCCG, 0.42 ± 0.0102 E-score.
In the case of ATATCGTC it was 0.382 ± 0.0428 E-score; in that of ATACCGAC, 0.341 ± 0.0139 E-score; in that of AGGATCAC, 0.435 ± 0.0114 E-score.
In the case of TCGTATCA it was 0.45 ± 0.0228 E-score; in that of CGTATTGA, 0.23 ± 0.0207 E-score; in that of TAGTATCA, 0.457 ± 0.0196 E-score.
AGCCGTAT: the binding signal amounted to 0.292 ± 0.018 E-score.
In the case of CGATGAGA it was 0.191 ± 0.0564 E-score; in that of CACAATAC, 0.31 ± 0.0105 E-score.
In the case of AATACCGA it was 0.321 ± 0.0139 E-score; in that of CCTCCGGA, 0.203 ± 0.0104 E-score; in that of ACGATACC, 0.4766 ± 0.000912 E-score.
In the case of AGATCTCA it was 0.262 ± 0.0503 E-score.
Take ATATAGCG: the binding signal turned out to be 0.164 ± 0.0414 E-score.
On to ATACAGCC, for which the binding signal is 0.225 ± 0.1 E-score.
As for CGCTATCA, the binding signal turned out to be 0.34 ± 0.0391 E-score.
As to AATATCCT, the binding signal stood at 0.282 ± 0.0516 E-score.
In the case of TATCTCAA it was 0.329 ± 0.0572 E-score; in that of CCGCATCC, 0.159 ± 0.0829 E-score.
Turning to ATAGCCGG, the binding signal worked out at 0.22519 ± 0.00017 E-score.
In the case of AAGGATAT it was 0.365 ± 0.0541 E-score; in that of GATCCTCC, 0.381 ± 0.0158 E-score.
In the case of ATGATATC it was 0.476 ± 0.0196 E-score; in that of TACCAATA, 0.204 ± 0.0104 E-score; in that of ACTACCTA, 0.157 ± 0.0187 E-score.
In the case of ATATGCCG it was 0.211 ± 0.0327 E-score.
Consider AGGGTATC, for which the binding signal came to 0.4907 ± 0.00122 E-score.
In the case of AGATCCTG it was 0.252 ± 0.0351 E-score.
In the case of GACTGATC it was 0.272 ± 0.0144 E-score.
In the case of CAGTATGA it was 0.151 ± 0.0873 E-score; in that of GATACTTA, 0.401 ± 0.0667 E-score.
In the case of CTTGATCC, the binding signal worked out at 0.361 ± 0.00995 E-score.
